Source: PubChem BioAssay
Not all results are given here.
aSyn 5UTR act: Activators via SNCA 5'UTR binding, MLPCN; alpha-synuclein 5'UTR reporter, activators screen; activity score, % (tested at 7.5 µM), hits read low; 7.1% of 300,000 active; in the data active = activity score below about -60%
Starred values were filed as active, the others as inactive.

SMILES	aSyn 5UTR act
O=C(c1cc(COc2c(F)cccc2F)on1)N1CCCCCC1	-99*
CC(=O)c1c(C)[nH]c(C(=O)OCc2ccccc2F)c1C	-101*
COCC1CCN(C(=O)c2cc(COc3ccc(OC)c4ccccc34)on2)C1 (stereo not drawn)	-184*
O=C(/C=C/c1ccc(S(=O)(=O)NCc2ccco2)cc1)NCc1ccccc1Cl	-72*
CCc1c(C)nc2cc(-c3ccccc3)[nH]n2c1=O	-110*
O=C(Nc1ccccc1Cl)c1cccs1	-71*
CCc1ccc2[nH]c(=O)c(CN(CCN(CC)CC)C(=O)Nc3ccccc3OC)cc2c1	-62*
O=C(COCc1cc(-c2ccc3c(c2)OCO3)on1)N1CCCCC1	-90*
Cc1ccc(COc2ccccc2-c2cc(C(=O)N/N=C/c3cccnc3)[nH]n2)cc1	-77*
COc1ccccc1C1CC(=O)Nc2cc(C)c(C)cc21 (stereo not drawn)	63
CC(=O)Nc1ccc(NC(=O)c2cc(-c3ccc(C)c(C)c3O)n[nH]2)cc1	-170*
CC(Cc1cccs1)NC(=O)Nc1ccc(Cl)cc1 (stereo not drawn)	-221*
CCOC(=O)c1c(C)oc2c1cc(O)c1ccccc12	-104*
CC(=O)Nc1cccc(NC(=O)COc2ccccc2C)c1	-77*
CCOc1ccc(-c2cc(C(=O)N3CCN(c4ccccn4)CC3)c3ccccc3n2)cc1	-68*
O=C(CN1C(=O)NC2(CCCCCC2)C1=O)c1ccc2c(c1)OCCO2	-154*
CCc1ccc2[nH]c(C(=O)Nc3ccc(C)c(F)c3)cc2c1	-109*
FC(F)Sc1ccc(NC(=S)NC2CCCC2)cc1	-105*
CN(C)/N=C/C=C1\CCC/C(=C\c2ccc(F)c(F)c2)C1=O	-422*
O=C(N/N=C/c1ccccc1[N+](=O)[O-])c1ccc(CN2CCOCC2)cc1	-83*
CCOC(=O)C1=C(COC(=O)/C=C/c2ccccc2Cl)NC(=O)NC1C (stereo not drawn)	-70*
CN(C)c1ccc(C(=O)c2ccccc2C(=O)O)cc1[N+](=O)[O-]	-77*
Cc1cc2nc(-c3ccc(SCC(=O)Nc4ccc(S(=O)(=O)N5CCCC5)cc4)nc3)[nH]c2cc1C	-147*
COc1cccc(NC(=S)Nc2cc(C(=O)O)ccc2N2CC3CC(C2)c2cccc(=O)n2C3)c1 (stereo not drawn)	-95*
CC(C)NC(=O)CCCOc1ccc(Cl)cc1Cl	-68*
SMILES	aSyn 5UTR act
CCOc1ccc(N(CC(=O)Nc2ccccc2C)S(=O)(=O)c2c(C)noc2C)cc1	59
c1ccc(-c2csc(Nc3cccnc3)n2)nc1	-218*
C/C(=N/NC(=O)c1ccoc1C)c1ccc(N2CCOCC2)cc1	-131*
CC(Cc1cccs1)NC(=O)Nc1ccc(Cl)c(Cl)c1 (stereo not drawn)	-90*
CC(C)C[C@@H](CSc1ccc(Br)cc1)N1CCN(C)CCC1=O	-141*
CC1Oc2ccccc2C=C1/C=C1/SC(N2CCOCC2)=NC1=O (stereo not drawn)	-108*
Cc1ccc(C(=O)c2coc3ccc(O)c(Cl)c23)cc1	-163*
CCOC(=O)c1sc(Nc2cccc(Cl)c2)nc1C	-102*
CC(C)(C)NC(=O)COC(=O)c1ccccc1Nc1ccc(SC(F)F)cc1	-145*
O=C(COc1ccc(Br)cc1)N1CCc2ccccc21	-100*
Cc1cc2cc(C=C(C#N)C#N)c(Cl)nc2cc1C	-75*
O=C(Nc1ccc2c(c1)OCCO2)c1ccccc1	-98*
S=C(NCCc1ccccc1)N1CCc2ccccc2C1	-101*
CN(C)c1ccc(C2Nc3cccc4cccc(c34)N2)cc1	-94*
C=CCc1c(C)nc2c(-c3ccccc3)cnn2c1N1CCOCC1	-175*
COc1cccc2cc(C(=O)OCC(=O)NCc3ccc4c(c3)OCO4)c(=O)oc12	-92*
O=C(Cc1n[nH]c(=O)c2ccccc12)OCC(=O)c1ccc2c(c1)OCCO2	80
CC(C)(C)c1nnc(NC(=S)Nc2ccccc2)s1	-167*
COc1ccc(-c2oc3ccccc3c2C(=O)OCc2ccccc2)cc1	-102*
CCC(=O)n1nc(-c2ccco2)nc1SCc1ccccc1	-74*
COc1ccc(-c2cc(=O)c3cc(C)ccc3[nH]2)cc1	-63*
CN(c1cccc(NC(=O)COc2ccccc2)c1)S(C)(=O)=O	-113*
COc1ccc(C(=O)NC(=S)Nc2cc(C)ccn2)cc1[N+](=O)[O-]	-68*
CCCCOc1ccc(-c2ncc(C(=O)O)c(C)n2)cc1	-123*
COc1cccc(-c2cc(C(=O)NC3CCCCC3)no2)c1	-202*
SMILES	aSyn 5UTR act
CC(C)(C)c1ccc(NC(=O)Nc2ccc(F)cc2)cc1	-245*
CCCCC(=O)Nc1nc2ccc(C(=O)OC)cc2s1	-114*
Cc1cc(C)c2c(N)c(C(=O)Nc3ccc(C)c(C)c3)sc2n1	-63*
Nn1c(SCc2ccccc2F)nnc1-c1cccnc1	-177*
O=C(N/N=C/c1ccc(OCc2ccccc2)cc1)c1ccco1	-103*
Cc1c(C(=O)C(=O)N2c3ccc(F)cc3CCC2C)c2ccccc2n1C (stereo not drawn)	62
Cc1ccc2nc(NC(=O)c3ccc(Br)o3)sc2c1	-82*
COc1ccc(C(=O)CNc2ccccc2C#N)cc1	-93*
COc1ccc(OCCNC(=O)c2ccc(C)cc2)cc1	-79*
O=[N+]([O-])c1cc([N+](=O)[O-])c2cc3ccccc3nc2c1	-176*
CC[C@H]1OC(=O)C[C@@H](O)[C@H](C)[C@@H](O[C@@H]2O[C@H](C)C[C@H](N(C)C)[C@H]2O)[C@@H](CC=O)C[C@@H](C)C(=O)C=C[C@]2(C)O[C@H]2[C@@H]1C	-147*
O=C(Nc1nc(-c2ccccc2)ns1)c1cccs1	-272*
